# According to PubChem BioAssay:
# Test system: PRMT1 (protein arginine N-methyltransferase 1)
# Assay: small molecules binding arginine methyltransferase PRMT1 – biochemical, small-molecule microarray, 635 nm fluorescence, primary screen (AID 1088);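 note: binding of Prmt1 protein to compounds spotted on small-molecule microarray slides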
# Details: higher = more signal
row,SMILES,composite z-score
1,COc1cc(NN2C(C(O)c3ccc(I)cc3)C=CC3C(=O)N(c4ccccc4)C(=O)C32)cc(OC)c1OC (stereo unspecified),1.56
2,CN(C)CCCC[C@@H]1NC(=O)[C@@H]2C[C@H](C(=O)O)[C@H](c3cccc(OCCO)c3)N2C1=O,0.212
3,CN1C(=O)C2C=CC(C(O)c3cc(C(F)(F)F)cc(C(F)(F)F)c3)N(Nc3ccccc3)C2C1=O (stereo unspecified),0.237
4,C=C(/C(=C/C[C@H](OC(=O)c1ccncc1)c1ccccc1OCCO)c1cnc2ccccc2c1)C(C)C,1.54
5,COC(=O)[C@@]1(Cc2ccccc2CN=[N+]=[N-])N=C(c2ccc(OCCCO)cc2)O[C@H]1c1ccccc1,1.45
6,C=CCC(OC(C)=O)[C@@H]1[C@@H](N(Cc2cccc3ccccc23)C(=O)c2ccc(-c3ccccc3)cc2)c2cc(OCCCO)ccc2N1C(=O)c1ccc(-c2ccccc2)cc1 (stereo partly specified),-0.0425
7,COC(=O)[C@@]1(Cc2ccc(F)cc2)[C@H]2c3cc(C(=O)N(C)C)n(Cc4c(CO)[nH]cc(C)c4=O)c3C[C@H]2CN1C(=O)c1ccccc1,-0.51
8,CN(C)C(=O)[C@]1(CCS(=O)(=O)c2ccccc2)N=C(c2ccc(OCCCO)cc2)O[C@@H]1c1ccccc1,1.42
9,CC(C)OC(=O)CC(=O)CC(O)c1ccc([N+](=O)[O-])cc1 (stereo unspecified),0.65
10,CCN(CC)c1ccc(N2CC=CC34O[C@@H]5/C=C\CCC(C)OC(=O)C5[C@H]3C(=O)N(C(C)CO)[C@@H]4C2=O)cc1 (stereo partly specified),0.41
11,Cc1ccc(C(C)CC(O)C2C=CC3C(=O)N(c4ccccc4)C(=O)C3N2Nc2ccc(C#N)cc2)o1 (stereo unspecified),1.55
12,Cc1ccc(F)cc1S(=O)(=O)N[C@@H]1CCN(Cc2cccc3[nH]ccc23)C1,0.317
13,O=C1C2C=CC(C(O)c3ccco3)N(Nc3ccccc3)C2C(=O)N1c1ccccc1 (stereo unspecified),-0.182
14,CCOC(=O)C1=CCC(c2ccco2)N(S(=O)(=O)c2ccc(C)cc2)C1 (stereo unspecified),1.08
15,O=C(NCCN1CCOCC1)[C@@H]1c2ccccc2C(=O)N(Cc2ccccc2)[C@H]1c1ccc(CO)cc1,-0.845
16,CCOC(=O)C1=C[C@@H](c2ccccc2)N(S(=O)(=O)c2ccc(C)cc2)[C@H]1c1ccccc1,0.712

row,SMILES,composite z-score
1,COCCOC(=O)N1C(=O)[C@@]2(c3cc(C#Cc4ccc(OC)cc4)ccc31)[C@H](c1ccc(OCCO)cc1)N1[C@H](c3ccccc3)[C@H](c3ccccc3)OC(=O)[C@H]1[C@@H]2C(=O)Nc1nc2ccccc2s1,1.14
2,[N-]=[N+]=Nc1ccccc1C[C@]1(C(=O)O)N=C(c2ccc(OCCCO)cc2)O[C@H]1c1ccccc1N=[N+]=[N-],1.43
3,CC=CC(O)C1C=CC2C(=O)NC(=O)C2N1Nc1ccccn1 (stereo unspecified),1.36
4,CCOC(=O)C1=C[C@@H](C(C)(C)C)N(S(=O)(=O)c2ccc(C)cc2)[C@H]1c1ccccc1,1.22
5,COC(=O)[C@@]1(Cc2ccc(F)cc2)[C@H]2c3cc(C(=O)N4CCCC4)n(CC4CC4)c3C[C@H]2CN1C(=O)c1ccccc1,0.649
6,CO[C@H]1O[C@H](CO)[C@@H](OC(=O)Nc2ccc(C#N)cc2)[C@@H]2OC(=O)[C@H](Cc3cccc(Br)c3)C/C=C/C[C@@H](Cc3cccc(Br)c3)C(=O)O[C@@H]12,1.24
7,COC(=O)[C@@]1(Cc2ccccc2)[C@H]2c3cc(C(=O)N(C)C)n(CCn4cc([N+](=O)[O-])nc4C)c3C[C@H]2CN1C(=O)c1ccccc1,1.13
8,Cc1ccc(N2C(=O)c3ccccc3[C@](C)(C(=O)NCc3ccccc3)[C@@H]2c2ccc(CO)cc2)nc1,0.596
9,COC(=O)[C@@]1(Cc2ccc(F)cc2)[C@H]2c3cc(C(=O)N4CCCC4)n(C)c3C[C@H]2CN1C(=O)c1ccccc1,0.579
10,CC(C)C(=C=CC[C@@H](O)c1cccc(OCCO)c1)C[C@@H](O)c1ccccn1,0.504
11,O=C(O)[C@H]1C[C@H]2C(=O)N[C@@H](Cc3ccccc3)C(=O)N2[C@H]1c1cccc(OCCO)c1,1.46
12,COc1ccc([Si](C)(C)[C@@H]2[C@@H](CC(=O)N3Cc4ccccc4C[C@H]3CO)O[C@]3(C(=O)N(Cc4ccc(N5CCC5=O)cc4)c4ccccc43)[C@H]2C)cc1,1.55
13,Cc1ccc([C@H]2C(C(=O)O)=C[C@@H](C(C)(C)C)N2S(=O)(=O)c2ccc(C)cc2)cc1,1.39
14,CN1C(=O)[C@@]2(Cc3ccccc3)N=C(c3ccc(OCCCO)cc3)O[C@H]2c2ccccc21,1.56
15,COCCCNC(=O)[C@@]1(Sc2ccc(C)cc2)CC(=O)N(C(C)C)[C@@H]1c1ccc(CO)cc1I,1.31
